# TRPV1 PAM: enhances activation of the human vanilloid receptor TRPV1; 320,000 compounds, 0.02% hits; TRPV1-expressing cells, Fluo-8 calcium influx, capsaicin EC20 potentiation; potentiation, % at 8.33 µM; in the data active = potentiation above about 80%; also: 0% is about no effect
#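 Fluo-8 calcium influx in TRPV1-expressing cells, kinetic read (ex 480/em 520 nm). Compound added and read 3 min for agonist activity, followed by capsaicin at EC20 final and 2 min further read for enhancement.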
# D1 PAM: enhances dopamine response at the human D1 receptor. P21728. HEK293 TREx D1 cells, calcium flux, dopamine EC20 potentiation. potentiation, % at 10 µM. 360,000 compounds, 0.036% hits. AID 504651; in the data active = potentiation above about 30%; also: 0% is about no effect
# TRPV1 agonist: agonists of human vanilloid receptor 1 (TRPV1) | Q8NER1 | TRPV1-expressing cells, Fluo-8 calcium influx, agonist mode | activation, % at 8.33 µM | 320,000 compounds, 0.19% hits | AID 540275; in the data active = activation above about 80%; also: 0% is about no effect
#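 Cells expressing TRPV1 were dye-loaded with Fluo-8 and read kinetically: 10 s baseline, 3 min after compound (agonist portion), then 2 min after EC20 capsaicin (allosteric enhancer portion). Calcium-bound dye fluorescence at 480/520 nm.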
# D1 agonist: activates the human D1 dopamine receptor; P21728; HEK293 T-REx D1 cells, calcium flux, agonist mode; activation, % at 2 µM; 360,000 compounds, 1% hits; in the data active = activation above about 30%; also: 0% is about no effect
#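 Inducible HEK293 T-REx D1 cells, force-coupled to calcium signalling, were plated at 4000 cells/well with tetracycline and held overnight at 30 C. After no-wash calcium dye loading, compound-evoked calcium rise over 180 s flagged agonists.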
# D1 antag: human D1 dopamine receptor antagonism; P21728; HEK293 TREx D1 cells, calcium flux, dopamine EC80; active compounds read low; activity change, negative = inhibition, % at 10 µM; 360,000 compounds, 3.2% hits; in the data active = activity change below about -30%; also: % is scaled to controls: 0 for no effect and ±100 for the full control effect
#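 Tetracycline-induced HEK293 T-REx cells with force-coupled D1 receptor were loaded with a no-wash calcium dye. Compound was added after a 10 s baseline and read kinetically for 180 s; EC80 dopamine was then added and calcium flux followed another 180 s.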
# * marks the source's active call; other numbers are inactive results; ? = inconclusive; nt = no result given; ! = not confirmed by another sample. Only some compounds are listed: those with a hit (about 4.2% of all), similar ones and a draw of the others.
SMILES,TRPV1 PAM,D1 PAM,TRPV1 agonist,D1 agonist,D1 antag
O=C(CCCOc1ccc(Cl)cc1Cl)N/N=C/c1ccc(Cl)cc1,-3,-10,20,5,-25
Cc1sc2ncn(CC(=O)N3CCN(c4ccc(Cl)cc4)CC3)c(=O)c2c1S(=O)(=O)N1CCN(c2ncccn2)CC1,nt,-1,nt,2,0
CCNC(=O)COC(=O)c1ccc(NS(=O)(=O)c2ccc3c(c2)OCCO3)cc1,3,4,0,3,-2
COc1ccc(NC2=NC3(CCCCC3)N=C(N)N2)cc1,0,-10,4,3,-87*
Cc1ccc(S(=O)(=O)NCc2nc3nc(C)cc(C)n3n2)c(C)c1,-47,-8,3,4,-65*!
O=C(Nc1cccc2ncccc12)c1ccc([N+](=O)[O-])o1,8,-10,-1,2,-39*
N#C/C(=C\c1ccncc1)c1nc2ccccc2c(=O)[nH]1,-2,-4,-1,7,-39*
CCCNc1ncnc2c1c(-c1ccccc1)cn2-c1ccccc1,nt,3,nt,-1,-3
CCC(=O)N1c2ccc(S(=O)(=O)CCC(=O)Nc3ccc(Br)c(C)c3)cc2CC1C (stereo unspecified),nt,-1,nt,9,-6
OCCN1CCN(c2nc(-c3ccccc3)c3cc(Br)ccc3n2)CC1,-18,44*,1,45*,8
O=C(CNC(=O)c1ccc2ccccc2c1)OC(C(=O)Nc1cc(C(F)(F)F)ccc1Cl)c1ccccc1 (stereo unspecified),nt,4,nt,5,24
O=S1(=O)N=C(N/N=C/c2cccs2)c2ccccc21,3,-5,3,3,-31*
COc1ccc(C2CNC(=O)C2)cc1OC1CCCC1 (stereo unspecified),5,2,1,1,-42*!
COCCCNC(=O)CCc1c(C)nc2c(-c3ccc(F)cc3)c(C)nn2c1C,-25,-13,?,2,-34*
CCOC(=O)c1c(C)[nH]c(C)c1S(=O)(=O)NCC(=O)Nc1cccc(C#N)c1,nt,5,nt,2,7
